# Source: PubChem (National Center for Advancing Translational Sciences (NCATS))
# rTrxR1 inhibitor – qHTS Assay for Inhibitors of Mammalian Selenoprotein Thioredoxin Reductase 1 (TrxR1): qHTS; Thioredoxin reductase 1, cytoplasmic (Rattus norvegicus), O89049; recombinant rTrxR1, NADPH fluorescence consumption, selenite substrate; Potency, µM (highest dose often 114 µM), without a hit: at the highest dose activity change, negative = inhibition, hits mostly inhibitors; hit rate 1% among 390,000; AID 588453, 2011; further: on the % scale 0 is the no-effect control and ±100 the full control effect; nearly all actives have a fitted effect of over 65% in size
# Target sequence (O89049 whole entry, looked up): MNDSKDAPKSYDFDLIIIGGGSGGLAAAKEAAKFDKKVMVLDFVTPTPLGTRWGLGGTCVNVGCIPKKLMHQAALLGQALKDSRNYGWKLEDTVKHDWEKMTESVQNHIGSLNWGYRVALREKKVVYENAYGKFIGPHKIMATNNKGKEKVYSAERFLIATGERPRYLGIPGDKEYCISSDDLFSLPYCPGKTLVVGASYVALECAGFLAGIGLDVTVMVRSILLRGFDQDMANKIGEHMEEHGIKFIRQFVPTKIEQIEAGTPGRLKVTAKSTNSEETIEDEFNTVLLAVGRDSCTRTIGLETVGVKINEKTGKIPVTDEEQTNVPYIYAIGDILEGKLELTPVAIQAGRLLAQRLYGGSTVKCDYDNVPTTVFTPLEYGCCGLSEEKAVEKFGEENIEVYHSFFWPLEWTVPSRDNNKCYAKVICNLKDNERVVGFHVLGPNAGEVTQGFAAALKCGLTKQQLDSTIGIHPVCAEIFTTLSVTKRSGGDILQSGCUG
#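 Rat TrxR1 (90 nM in the dispensed reagent) was pre-reduced with 400 uM NADPH for 5 min at room temperature, then incubated with compound for 15 min. After 400 uM selenite was added, NADPH fluorescence (Ex 340/Em 450 nm) was followed for 8 min.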
# TrxR1 substrate – qHTS Assay for Substrates of Mammalian Selenoprotein Thioredoxin Reductase 1 (TrxR1): qHTS; Thioredoxin reductase 1, cytoplasmic (Rattus norvegicus), O89049; purified TrxR1 substrate turnover, NADPH consumption readout; Potency, µM (titrated, usually from 114 µM), for inactives: at the highest dose activity change, negative = substrate turnover; hit rate 0.01% among 390,000; further: on the % scale 0 is the no-effect control and ±100 the full control effect; nearly all actives have a fitted effect of over 50% in size
#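 Rat TrxR1, dispensed at 90 nM, was prereduced with 400 uM NADPH (final) for 5 min at ~22 deg C, then incubated with compound 15 min before 400 uM selenite. A first-read NADPH fluorescence drop versus no-compound background flagged substrates.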
# Nrf2 block – Nrf2 qHTS screen for inhibitors; hit rate 2.1% among 360,000; Potency, µM (top dose mostly 46 µM), for inactives: at the highest dose activity change, negative = inhibition, most hits filed as inhibitors; A549 ARE-Fluc reporter, luciferase luminescence, 18-24 h; further: on the % scale 0 is the no-effect control and ±100 the full control effect; nearly all actives have a fitted effect of over 60% in size
#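 A549 ARE_Fluc cells (5000/well, 5% FBS OPTI-MEM) pre-incubated 2 h, then treated with compounds 18-24 h at 37C/5% CO2 in concentration-response. CellTiter-Fluor viability read first; BugLite luciferase luminescence after 15 min at room temperature gives Nrf2 activity.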
# GALK inhibitor – qHTS Assay for Inhibitors of Human Galactokinase (GALK) | P51570 | Purified GALK, Kinase-Glo residual ATP luminescence | Potency, µM (series often up to 57.5 µM), without a hit: at the highest dose activity change, negative = inhibition, hits mostly inhibitors | hit rate 0.007% among 270,000 | AID 1868, 2009; further: on the % scale 0 is the no-effect control and ±100 the full control effect
#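 Compounds were pin-transferred into ATP buffer (35 uM final), then GALK plus galactose (5 nM, 100 uM final) was added. After 1 h at room temperature, Kinase-Glo Plus was added and luminescence read after 10 min.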
# A549 viability – Nrf2 qHTS screen for inhibitors: counterscreen for cytotoxicity; A549 ARE-Fluc cells, CellTiter-Fluor viability, 18-24 h; Potency, µM (titrated, usually from 46 µM), for the others: top-dose activity change, negative = cytotoxicity, actives largely listed as inhibitors; hit rate 0.16% among 390,000; AID 504648, 2011; further: on the % scale 0 is the no-effect control and ±100 the full control effect
#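 Cytotoxicity counterscreen: CellTiter-Fluor fluorescence was measured in A549 ARE_Fluc cells after 18-24 h of compound exposure in a concentration series. The subsequent BugLite luminescent read reports ARE-luciferase activity.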
# Nrf2 activator – qHTS of Nrf2 Activators; AREc32 ARE-luciferase reporter (MCF7-derived line), luminescence, 24 h; AID 624171, 2012; hit rate 0.31% among 410,000; Potency, µM (highest dose often 46.1 µM), for inactives: at the highest dose activation, usual class: activators; further: % of control where 0% means no effect; nearly all actives have a fitted effect of over 65% in size
#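 Reporter line AREc32 (ARE-Fluc), seeded overnight in OPTI-MEM with 5% FBS; compound pin-transferred, 24 hr at 37 deg C, 5% CO2; luminescent read-out.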
# * = called active by the depositor; ? = inconclusive; . = not tested or not shown; [ ] = dose if it differs, or a comment. Hits are enriched below; roughly 3% of the tested compounds scored in any of these assays. The call rests on the fitted dose curve; in most records, active means well fitted curve in the direction sought with a large enough effect; inconclusive means small, poorly fitted or top-dose-only effect, or another doubt; inactive means no such curve, though single readings can be large; an effect the other way counts as inactive or inconclusive. Potency means the concentration at half of the fitted maximal effect.
SMILES,rTrxR1 inhibitor,TrxR1 substrate,Nrf2 block,GALK inhibitor,A549 viability,Nrf2 activator
Cc1cc(C)c(S(=O)(=O)N2CCN(c3ccccn3)CC2)c(C)c1,-3%[57.1 µM],1%[57.1 µM],-3%,.,-4%,0%
Cc1ccc2cc(CCNS(=O)(=O)c3ccc(Br)cc3)c(=O)[nH]c2c1C,12%[57.1 µM],10%[57.1 µM],23µM*,5%,-23%,2%
COc1ccc(NC(=O)c2nc(S(=O)(=O)Cc3ccc(C)cc3)ncc2Cl)cc1,2.5µM*,6%,?,.,?,20%
Cc1nc2ccc(NS(=O)(=O)c3c(F)cc(F)cc3Br)cc2s1,6%,-8%,21µM*,.,-1%,0%
O=C(CCN1CCCC1)c1cccs1,0.4µM*,5%[57.1 µM],6%,-2%,2%,?
N#Cc1ccsc1NC(=O)CCS(=O)(=O)c1ccccc1,3.2µM*,2%,-15%,-1%,-1%,14µM*
CC[N+](C)(C)c1ccc(/C=C/c2ccncc2)cc1,-29%,-30%,.,.,.,.
Cc1ccc(-c2csc(NC(=O)c3ccc(Br)cc3)c2C(=O)O)cc1,-18%,-12%,?,-13%,-8%,0%
Cn1nnnc1SCc1ccc(C(=O)Nc2nccs2)cc1,22%,6%,?,-2%,0%[1.84 µM],1%
CC1(C)CC(=O)C2=C(C1)OC1=C(C(=O)CC(C)(C)C1)C2c1cc([N+](=O)[O-])cc([N+](=O)[O-])c1O,-20%[57.1 µM],-13%[57.1 µM],?,4%,?,4%
CC(C)(C)c1ccc(OCC(=O)NNC(=S)NC(=O)c2ccco2)c(Br)c1,-27%,-6%,?,-4%,-29%,0%
Cc1c(C(=O)Nc2ccccc2Br)oc2ccc(S(=O)(=O)N3CCCCCC3)cc12,18%[57.1 µM],0%[57.1 µM],.,.,7%,0%
Clc1ccc2[nH]cc(-c3nnnn3-c3ccc4ccccc4c3)c2c1,34%[57.1 µM],14%[57.1 µM],18µM*,1%,-27%,0%
Cn1c(=O)c2c(nc(SCC(=O)Nc3ccc(F)c(F)c3)n2Cc2ccccc2F)n(C)c1=O,10%,-4%,-9%,.,9%,0%
CC(=O)NC(c1cc(Cl)c2cccnc2c1O)C(C)C (centres undefined),9%,-3%,21µM*,.,-12%,0%
CC(C)(C)OC(=O)N1CC=C2C(C#N)=C(N)C(C#N)(C#N)C(c3cccs3)C2C1 (centres undefined),?,-1%,?,0%,?,14%
COc1ccc(NC(=O)CCS(=O)(=O)c2ccc3c(c2)oc(=O)n3C)cc1,16%,4%,10%,-1%,6%,0%
CCOC(=O)c1ccc(N2C(=O)c3n[nH]c(-c4cccs4)c3C2c2cccc(OC)c2)cc1 (centres undefined),9%,-3%,21µM*,.,?,-2%
O=C(/C=C/c1c(F)cccc1Cl)Nc1ccc(S(=O)(=O)Nc2ncccn2)cc1,-15%,-11%,6%,-4%,4%,12%
CCOC(=O)c1c(NC(=S)NC)sc2c1CC(C)(C)SC2,11µM*,2%,-5%,0%,-11%,-1%
Cc1ccccc1OCC(=O)Nc1ccc2nc(SCC(=O)N3CCOCC3)sc2c1,10%,2%,?,.,0%,1%
Cc1nc(N2CCN(S(=O)(=O)c3ccc(F)cc3)CC2)c2c(-c3cccs3)csc2n1,11%[57.1 µM],2%[57.1 µM],16µM*,-2%,5%,0%
Cc1nc(NC(=O)/C=C/c2ccccc2)n[nH]1,-38%,6%[57.1 µM],-2%,-2%,-13%,7.1µM*
CCCC(C)C(=O)Nc1nc(C)c(-c2csc(Nc3ccc(Cl)cc3)n2)s1 (centres undefined),-26%,-13%,15µM*,-3%,-12%,4%
c1cc2c(cc1Cc1cncc(Cc3ccc4c(c3)OCO4)c1)OCO2,23%,3%,.,.,.,.
SMILES,rTrxR1 inhibitor,TrxR1 substrate,Nrf2 block,GALK inhibitor,A549 viability,Nrf2 activator
Cc1ccc(-c2csc3ncnc(NCCN4CCOCC4)c23)cc1,14%,-2%[57.1 µM],?,0%,0%,0%
CCOC(=O)Cc1csc(NC(=O)Nc2ccc(OC(F)(F)F)cc2)n1,12%[57.1 µM],4%[57.1 µM],-14%,-1%,-6%,2%
COc1cc(-c2ccc3ncnc(NCc4nc(C)cs4)c3c2)cc(OC)c1OC,.,.,?,.,-2%,.
Oc1ccc(COc2ccccc2Cl)c2cccnc12,.,.,18µM*,.,-5%,.
CCc1nc2ccccc2c(=O)n1NC(=O)c1c(O)c2ccccc2[nH]c1=O,2%,-6%,4%,-1%,-1%,-1%
Cc1ccc(CNc2ncnc3onc(C)c23)cc1,30%,6%,8.2µM*,.,-2%,-1%
COc1ccc(CNCC(O)COc2ccc(C(C)(C)c3ccccc3)cc2)cc1 (centres undefined),8%,8%[57.1 µM],?,3%,-10%,-3%
CCOc1cc(CNC(=O)c2ccc3nc(CCc4ccccc4)oc3c2)ccc1OC,16%[57.1 µM],5%[57.1 µM],.,.,-3%,1%
O=C(/C=C\c1ccco1)NC(=S)Nc1ccccc1O,?,0%,10%,-3%,-1%,7.1µM*
CCCn1cc(S(=O)(=O)c2ccc(OC)cc2)c(=O)c2cc(F)c(N3CCCC(C)C3)cc21 (centres undefined),18%,8%,?,.,-18%,0%
C=C(C)CNC(=S)N/N=C/c1ccco1,-21%,-5%,9%,-3%,-1%,11µM*
Cc1cccc(Cn2cc(S(=O)(=O)c3ccc(Cl)cc3)c(=O)c3cc4c(cc32)OCO4)c1,5%,2%,16%,.,6%,-1%
CCOC(=O)/C=C1\CN(Cc2cc(OC)c(OC)c(OC)c2)S(=O)(=O)c2ccccc21,0%[57.1 µM],-7%,?,.,-9%,6%
O=C1c2ccccc2S(=O)(=O)N1Cc1nnc(-c2ccccc2Br)o1,20%,1%,-29%,-3%,-18%,4%
Nc1nc(Cl)nc2c1ncn2[C@@H]1O[C@H](COP(=O)(O)OP(=O)(O)OP(=O)(O)O)[C@@H](O)[C@H]1O,-8%[57.1 µM],-1%[57.1 µM],.,.,.,.
O=C(O)Cc1ccc(O)c(O)c1,7.5µM*,9%[57.1 µM],5%,0%,-2%,1%
